Experimental data reported in PubChem BioAssay (NCATS).
Inconclusive results are not listed. Entries that show only a call come without a potency. A number with no mark means an inactive call. The source made the active and inactive calls. The call rests on the fitted dose curve; in most records, active means well fitted curve in the direction sought with a large enough effect; inconclusive means small, poorly fitted or top-dose-only effect, or another doubt; inactive means no such curve, though single readings can be large; an effect the other way counts as inactive or inconclusive.

Experiments:
[1] = target: Rap guanine nucleotide exchange factor 3 (Homo sapiens) (UniProt O95398); assay: Confirmatory qHTS for agonist of cAMP-regulated guanine nucleotide exchange factor 3 (EPAC1) (AID 1645881);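 further: EPAC1 catalysed release of BODIPY-GDP from Rap1B seen as fluorescence loss; nearly all actives have a fitted effect of over 75% in size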
Sequence of Rap guanine nucleotide exchange factor 3 (Homo sapiens) (O95398 whole entry, looked up): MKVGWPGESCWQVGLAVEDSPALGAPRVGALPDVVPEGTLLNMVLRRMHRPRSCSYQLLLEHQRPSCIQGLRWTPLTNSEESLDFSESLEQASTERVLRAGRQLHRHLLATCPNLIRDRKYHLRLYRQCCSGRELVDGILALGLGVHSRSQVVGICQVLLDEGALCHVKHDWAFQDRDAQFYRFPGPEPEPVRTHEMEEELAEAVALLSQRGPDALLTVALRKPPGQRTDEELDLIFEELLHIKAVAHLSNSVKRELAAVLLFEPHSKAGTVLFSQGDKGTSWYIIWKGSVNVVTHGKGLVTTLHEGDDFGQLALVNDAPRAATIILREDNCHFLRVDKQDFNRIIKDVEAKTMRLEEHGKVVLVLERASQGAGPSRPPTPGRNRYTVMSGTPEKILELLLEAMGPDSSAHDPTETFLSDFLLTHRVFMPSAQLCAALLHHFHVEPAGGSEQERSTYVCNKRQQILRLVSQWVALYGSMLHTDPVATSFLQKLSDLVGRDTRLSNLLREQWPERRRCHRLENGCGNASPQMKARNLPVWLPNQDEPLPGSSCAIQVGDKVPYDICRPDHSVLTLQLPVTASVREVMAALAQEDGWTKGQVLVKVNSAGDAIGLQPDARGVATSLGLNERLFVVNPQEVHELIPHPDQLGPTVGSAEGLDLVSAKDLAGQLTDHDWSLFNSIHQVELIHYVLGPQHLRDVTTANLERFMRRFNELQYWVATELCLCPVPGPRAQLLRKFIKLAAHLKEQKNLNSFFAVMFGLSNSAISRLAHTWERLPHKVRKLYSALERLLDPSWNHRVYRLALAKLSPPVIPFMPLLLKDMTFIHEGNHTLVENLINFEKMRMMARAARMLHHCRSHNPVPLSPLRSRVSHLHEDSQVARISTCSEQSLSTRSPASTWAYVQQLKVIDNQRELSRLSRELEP

[2] = target: Rap guanine nucleotide exchange factor 4 (Homo sapiens) (UniProt Q8WZA2); assay: Confirmatory qHTS for agonist of cAMP-regulated guanine nucleotide exchange factor 4 (EPAC2) (AID 1645884);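 further: nucleotide exchange releases bodipy-GDP from Rap1 and this lowers its fluorescence; nearly all actives have a fitted effect of over 65% in size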
Sequence of Rap guanine nucleotide exchange factor 4 (Homo sapiens) (Q8WZA2 whole entry, looked up): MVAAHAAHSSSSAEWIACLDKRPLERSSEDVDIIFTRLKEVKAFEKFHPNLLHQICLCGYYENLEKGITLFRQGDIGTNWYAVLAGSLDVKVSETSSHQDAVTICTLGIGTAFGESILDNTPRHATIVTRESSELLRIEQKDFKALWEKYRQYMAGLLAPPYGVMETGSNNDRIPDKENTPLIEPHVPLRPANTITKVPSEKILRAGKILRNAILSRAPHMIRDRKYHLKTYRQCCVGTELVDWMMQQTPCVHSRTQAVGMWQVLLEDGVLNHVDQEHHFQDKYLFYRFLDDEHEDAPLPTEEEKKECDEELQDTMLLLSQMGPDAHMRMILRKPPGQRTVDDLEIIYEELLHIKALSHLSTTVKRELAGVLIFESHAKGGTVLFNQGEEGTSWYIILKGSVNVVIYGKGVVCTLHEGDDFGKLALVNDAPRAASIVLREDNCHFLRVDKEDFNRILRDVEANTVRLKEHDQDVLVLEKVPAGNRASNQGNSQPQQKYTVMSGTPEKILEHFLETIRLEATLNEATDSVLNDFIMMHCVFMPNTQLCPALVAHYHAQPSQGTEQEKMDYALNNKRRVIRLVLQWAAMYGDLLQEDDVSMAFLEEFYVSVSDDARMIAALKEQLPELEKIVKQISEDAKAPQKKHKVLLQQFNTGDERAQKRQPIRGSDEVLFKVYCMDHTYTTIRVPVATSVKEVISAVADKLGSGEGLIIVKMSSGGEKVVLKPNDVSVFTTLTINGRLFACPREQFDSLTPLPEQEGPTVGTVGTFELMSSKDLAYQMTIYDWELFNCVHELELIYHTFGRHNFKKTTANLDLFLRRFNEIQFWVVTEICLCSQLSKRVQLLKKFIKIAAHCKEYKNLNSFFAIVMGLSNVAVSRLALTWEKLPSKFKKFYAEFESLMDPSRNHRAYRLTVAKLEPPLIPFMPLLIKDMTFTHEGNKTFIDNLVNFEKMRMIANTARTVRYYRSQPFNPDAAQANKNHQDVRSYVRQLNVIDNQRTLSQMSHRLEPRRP

[3] = target: Rap guanine nucleotide exchange factor 4 (Homo sapiens) (UniProt Q8WZA2); assay: Confirmatory qHTS for antagonist of cAMP-regulated guanine nucleotide exchange factor 4 (EPAC2) (AID 1645885); further: nearly all actives have a fitted effect of over 25% in size; further: potency means the concentration at half of the fitted maximal effect
[4] = target: Rap guanine nucleotide exchange factor 3 (Homo sapiens) (UniProt O95398); assay: Counterscreen qHTS for antagonist of cAMP-regulated guanine nucleotide exchange factor 3 (EPAC1) (AID 1645888);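 further: fluorescence loss as bound BODIPY-GDP is released from Rap1B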
Outline: (§1)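 Rap1B–BODIPY-GDP (250 nM) with 50 uM GDP; compounds pin-transferred to 9.74 nM–152 uM final (activator) or from 7.32 nM upwards (inhibitor). Fluorescence Ex/Em 480/540 nm read at 5 and 30 min, then after adding cAMP or buffer, at room temperature.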

[5] = target: Rap guanine nucleotide exchange factor 3 (Homo sapiens) (UniProt O95398); assay: Counterscreen qHTS for agonist of cAMP-regulated guanine nucleotide exchange factor 3 (EPAC1) (AID 1645889); further: nearly all actives have a fitted effect of over 40% in size
Outline: as §1

Row | SMILES | Potency [1] | activation [2] | Potency [3] | activity change, negative = inhibition [4] | activation [5] | Potency [2] | Potency [4] | Potency [5] | outcome [3]
1 | CCCCC[C@@H](C)N1C[C@@H](COCc2ccccc2)Oc2cc(N3CC[C@H](O)C3)ccc2S1(=O)=O | inactive | -2.04% [at 17.1 µM, percent relative to cAMP agonist control] | inactive | -7.58% [at 30.8 µM] | 2.97% [at 30.8 µM] | – | – | – | –
2 | Cc1ccc(C(=O)OCC(=O)c2ccc(CC(=O)N3CCOCC3)s2)c(C)c1 | inactive | – | inactive | – | – | inactive | inactive | inactive | –
3 | CCc1cccc(C)c1Nc1c(-c2ccsc2)nc2ncccn12 | inactive | – | – | – | – | inactive | inactive | inactive | inactive [at 12.7 µM]
4 | COc1ccc(-n2c(C)cc(/C=C3\SC(=O)NC3=O)c2C)cc1 | inactive | – | inactive | – | – | inactive | inactive | inactive | –
5 | COc1cccc(OCc2nc3ccccc3n2Cc2ccccc2)c1 | inactive | – | inactive | – | – | inactive | inactive | inactive | –
6 | O=C(CSc1nc2ccsc2c(=O)n1NC(=O)c1ccccc1)Nc1nccs1 | inactive | – | inactive | – | – | inactive | inactive | inactive | –
7 | CC(=O)NC(C)(c1ccccc1)c1nc(-c2cccc(C(F)(F)F)c2)cs1 (stereo not given) | inactive | – | inactive | – | – | inactive | inactive | inactive | –
8 | CC1=C(C(=O)OC2CCCCCC2)C(c2c(Cl)cccc2Cl)CC(=O)N1 (stereo not given) | inactive | – | inactive | – | – | inactive | inactive | inactive | –
9 | C[C@@H]1ON(C)[C@H]2C[C@H]3c4[nH]c5ccc(-c6ccc7c(c6)OCO7)cc5c4CCN3C(=O)[C@@H]12 | inactive | 1.59% [at 17.1 µM, percent relative to cAMP agonist control] | inactive | -7.04% [at 30.8 µM] | 32% [at 30.8 µM] | – | – | – | –
10 | CCc1ccc(NS(=O)(=O)c2cc3c4c(c2)CCN4C(=O)CC3)cc1 | inactive | – | inactive | – | – | inactive | inactive | inactive | –
11 | CCCCN1CC(c2nc3ccccc3n2CCCCOc2cc(C)cc(C)c2)CC1=O (stereo not given) | inactive | – | inactive | – | – | inactive | inactive | inactive | –
12 | CCn1c(SCC(=O)Nc2sc3c(c2C(N)=O)CCC(C)C3)nnc1-c1ccco1 (stereo not given) | inactive | – | inactive | – | – | inactive | inactive | inactive | –
13 | CCc1nnc(NS(=O)(=O)c2ccc(N/C=C\C(=O)c3ccc4ccccc4c3)cc2)s1 | inactive | 1.49% [at 17.1 µM, percent relative to cAMP agonist control] | inactive | -10.2% [at 30.8 µM] | 3.82% [at 30.8 µM] | – | – | – | –
14 | COC(=O)c1ccc2nc(-c3ccco3)c(Cc3ccc(OC)cc3C)n2c1 | inactive | – | inactive | – | – | inactive | inactive | inactive | –
15 | C=CCn1cc(C(=O)N2CCc3ccccc3C2)c(=O)c2cc(S(=O)(=O)N(CC)CC)ccc21 | inactive | – | inactive | – | – | inactive | inactive | inactive | –
16 | COc1ccc(OCC(=O)NCc2ccc3c(c2)CCN3C(=O)c2cccc(C)c2)cc1 | inactive | – | inactive | – | – | inactive | inactive | inactive | –
17 | CCOC(=O)C1CCc2c(ccc3ccccc23)N1CCC#N (stereo not given) | inactive | 0.813% [at 17.1 µM, percent relative to cAMP agonist control] | inactive | -15.2% [at 30.8 µM] | 2.64% [at 30.8 µM] | – | – | – | –
18 | CCN=C1S/C(=C\c2ccc(-c3cccc(C(=O)O)c3)o2)C(=O)N1CC | inactive | – | inactive | – | – | inactive | inactive | inactive | –
19 | O=C1NC(=O)/C(=C/c2ccc(-c3cc(C(=O)O)ccc3Cl)o2)S1 | inactive | 7.65% [at 17.1 µM, percent relative to cAMP agonist control] | inactive | 4.91% [at 30.8 µM] | 8.4% [at 30.8 µM] | – | – | – | –
20 | COc1ccc(C(C#N)N2CCC(c3ccccc3)=N2)cc1 (stereo not given) | inactive | – | 7.57 µM (active) | – | – | inactive | inactive | inactive | –
21 | COc1cc(/C=C2/SC(=O)NC2=O)ccc1OCc1ccccc1 | inactive | – | inactive | – | – | inactive | inactive | inactive | –

Row | SMILES | Potency [1] | activation [2] | Potency [3] | activity change, negative = inhibition [4] | activation [5] | Potency [2] | Potency [4] | Potency [5] | outcome [3]
22 | CCCCCNC(=O)C(C#N)c1nc2ccccc2nc1N1CCCC1 (stereo not given) | inactive | -33.7% [at 17.1 µM, percent relative to cAMP agonist control] | inactive | -27.7% [at 30.8 µM] | -1.55% [at 30.8 µM] | – | – | – | –
23 | CCC(C)[C@H]1COCCS(=O)(=O)N1Cc1ccc(Cl)cc1Cl (stereo not given in full) | inactive | – | inactive | – | – | inactive | inactive | inactive | –
24 | O=c1[nH]n2c(=O)c3c([nH]c2c1N=Nc1cccc(Cl)c1)CCCC3 | inactive | -16.2% [at 17.1 µM, percent relative to cAMP agonist control] | inactive | -25.4% [at 30.8 µM] | -2.93% [at 30.8 µM] | – | – | – | –
25 | CC(=O)N1CCN(Cc2cc(=O)oc3ccc4ccccc4c23)CC1 | inactive | 4.37% [at 17.1 µM, percent relative to cAMP agonist control] | inactive | 9.94% [at 30.8 µM] | 27.9% [at 30.8 µM] | – | – | – | –
26 | O=C(O)C/C(=C\c1cc(Cl)c2c(c1)OCO2)c1nc2ccccc2s1 | inactive | -1.81% [at 17.1 µM, percent relative to cAMP agonist control] | inactive | -1% [at 30.8 µM] | -1.83% [at 30.8 µM] | – | – | – | –
27 | O=C(CCn1cnc2onc(-c3ccc(F)cc3)c2c1=O)Nc1ccc(F)c(Cl)c1 | inactive | – | inactive | – | – | inactive | inactive | inactive | –
28 | COc1ccc(N(CC(=O)NC2CCCCCCC2)S(=O)(=O)c2c(C)nn(C)c2C)cc1 | inactive | – | inactive | – | – | inactive | inactive | inactive | –
29 | O=C(O)c1ccc(N/N=C/c2cn(Cc3ccccc3F)c3ccccc23)cc1 | inactive | – | inactive | – | – | inactive | inactive | inactive | –
30 | CCOc1ccc(/C=C/C(=O)c2c(O)c3ccccc3oc2=O)cc1 | inactive | – | inactive | – | – | inactive | inactive | inactive | –
31 | C[C@@H]1CC=C[C@H]2[C@H]1C(=O)N(Cc1ccccc1)[C@H]2c1ccc(C(F)(F)F)cc1 | inactive | -4.74% [at 17.1 µM, percent relative to cAMP agonist control] | inactive | -9.3% [at 30.8 µM] | 7.88% [at 30.8 µM] | – | – | – | –
32 | N#C/C(=C/c1ccc(-c2ccc(S(N)(=O)=O)cc2)o1)c1nc2ccccc2s1 | inactive | -24.7% [at 17.1 µM, percent relative to cAMP agonist control] | inactive | 5.29% [at 30.8 µM] | -62% [at 30.8 µM] | – | – | – | –
33 | O=[N+]([O-])CC(c1ccccc1)c1c[nH]c2ccccc12 (stereo not given) | inactive | – | 21.3 µM (active) | – | – | inactive | inactive | inactive | –
34 | CCC(C)n1c(SCC(=O)Nc2ccc3[nH]c(=O)[nH]c3c2)nc2ccccc2c1=O (stereo not given) | inactive | 1.51% [at 17.1 µM, percent relative to cAMP agonist control] | inactive | -15% [at 30.8 µM] | 13.5% [at 30.8 µM] | – | – | – | –
35 | COc1ccccc1N(CC(=O)Nc1cc(C)on1)S(=O)(=O)c1ccc(Cl)cc1 | inactive | 2.18% [at 17.1 µM, percent relative to cAMP agonist control] | inactive | -8.9% [at 30.8 µM] | 29.1% [at 30.8 µM] | – | – | – | –
36 | O=S(=O)(O)c1ccc(NN=Cc2ccccc2O)cc1 | inactive | -8.55% [at 17.1 µM, percent relative to cAMP agonist control] | inactive | 3.2% [at 30.8 µM] | 20.1% [at 30.8 µM] | – | – | – | –
37 | CC1(Cc2ccc(OC(F)(F)F)cc2)C(=O)Nc2ccc(OC(F)(F)F)cc21 (stereo not given) | inactive | -11.8% [at 17.1 µM, percent relative to cAMP agonist control] | inactive | -17.3% [at 30.8 µM] | 35.9% [at 30.8 µM] | – | – | – | –
38 | CCN(c1ccc(NC(=O)CCc2nc3sc4c(c3c(=O)[nH]2)CCCC4)cc1)C(C)C | inactive | -1.91% [at 17.1 µM, percent relative to cAMP agonist control] | inactive | -10.9% [at 30.8 µM] | 2.05% [at 30.8 µM] | – | – | – | –
39 | CCOC(=O)C1=C(N)OC2=C(C(=O)CCC2)C1c1sccc1C (stereo not given) | inactive | 4.2% [at 17.1 µM, percent relative to cAMP agonist control] | inactive | -19.9% [at 30.8 µM] | -1.77% [at 30.8 µM] | – | – | – | –
40 | COc1ccc(OC)c(C(=O)/C=C/c2ccccc2C(F)(F)F)c1 | inactive | – | inactive | – | – | inactive | inactive | inactive | –
41 | Cc1cc(-c2ccc(F)cc2)n2ncc(-c3ccccc3)c2n1 | inactive | – | inactive | – | – | inactive | inactive | inactive | –
42 | CCCN1C(=O)c2ccccc2NC1c1ccc(OC)c(CSc2ccccn2)c1 (stereo not given) | inactive | – | inactive | – | – | inactive | inactive | inactive | –
